rTrxR1 inhibitor: blocks rat thioredoxin reductase 1; O89049; recombinant rTrxR1, NADPH fluorescence consumption, selenite substrate; Potency, µM (top dose mostly 114 µM), hits mostly inhibitors; hit rate 1% among 390,000; further: nearly all actives have a fitted effect of over 65% in size
Target sequence (O89049 whole entry, looked up): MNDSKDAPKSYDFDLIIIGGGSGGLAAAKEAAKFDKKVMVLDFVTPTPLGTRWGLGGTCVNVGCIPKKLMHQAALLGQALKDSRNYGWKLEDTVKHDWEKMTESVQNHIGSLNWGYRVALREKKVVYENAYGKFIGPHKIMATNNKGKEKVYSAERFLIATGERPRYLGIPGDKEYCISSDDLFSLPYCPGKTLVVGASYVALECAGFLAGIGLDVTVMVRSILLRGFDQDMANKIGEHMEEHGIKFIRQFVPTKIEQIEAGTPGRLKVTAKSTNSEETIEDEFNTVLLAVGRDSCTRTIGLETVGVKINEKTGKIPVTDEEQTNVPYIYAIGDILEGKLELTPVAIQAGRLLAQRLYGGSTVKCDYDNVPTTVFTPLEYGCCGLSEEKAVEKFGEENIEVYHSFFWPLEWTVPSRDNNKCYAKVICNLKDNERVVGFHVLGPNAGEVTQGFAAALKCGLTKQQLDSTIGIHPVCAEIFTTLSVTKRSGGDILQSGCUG
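Rat TrxR1 (90 nM in the dispensed reagent) was pre-reduced with 400 uM NADPH for 5 min at room temperature, then incubated with compound for 15 min. After 400 uM selenite was added, NADPH fluorescence (Ex 340/Em 450 nm) was followed for 8 min.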
GLP1R cytotox: cytotoxicity counter-screen for GLP-1 receptor inverse agonists. HEK293 cAMP-luciferase reporter cells, luminescence, 24 h. AID 624418. Potency, µM (titrated, usually from 38.3 µM), actives largely listed as inhibitors. hit rate 0.13% among 410,000;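 further: loss of luciferase light is scored as toxicity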
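MLSMR compounds, 24 hr on cells at 37 deg C/5% CO2; luminescence after luciferase reagent (12 min RT). Inhibition counted as the undesired cytotoxic outcome.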
mIDH1 inhibitor: blocks human mutant IDH1 R132H enzyme | IDH1-R132H enzyme, NADPH consumption, diaphorase/resazurin fluorescence | hit rate 0.093% among 390,000 | Potency, µM (top dose mostly 76.6 µM), most hits filed as inhibitors | O75874; further: nearly all actives have a fitted effect of over 65% in size
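IDH1-R132H (0.5 ug/mL dispensed) in pH 7.5 Tris buffer was preincubated 30 min with compound, then given a substrate mix of 0.016 mM NADPH and 2 mM alpha-KG for 80 min at room temperature; remaining NADPH was read by diaphorase/resazurin fluorescence.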
GLP-1R inv ag: acts as inverse agonist at human GLP-1 receptor. P43220. HEK293 GLP-1R CRE-luciferase, luminescence, 24 h; GLP-1R form is constitutively active. Potency, µM (doses to about 38.3 µM), hits mostly inhibitors. hit rate 1.6% among 410,000. AID 624417; further: nearly all actives have a fitted effect of over 55% in size
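Cells are plated, allowed 12 hours at 37 deg C, then treated with compounds for 24 hr before luciferase detection reagent is added and luminescence is read after 12 min at room temperature. The HEK293 line carries constitutively active GLP-1R with a cAMP-responsive reporter.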
TrxR1 substrate: is turned over as a substrate by rat TrxR1. O89049. purified TrxR1 substrate turnover, NADPH consumption readout. Potency, µM (titrated, usually from 114 µM). hit rate 0.01% among 390,000; further: nearly all actives have a fitted effect of over 50% in size
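Rat TrxR1, dispensed at 90 nM, was prereduced with 400 uM NADPH (final) for 5 min at ~22 deg C, then incubated with compound 15 min before 400 uM selenite. A first-read NADPH fluorescence drop versus no-compound background flagged substrates.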
GLP-1R agonist: activates the human GLP-1 receptor; AID 624172; hit rate 0.007% among 380,000; Potency, µM (doses to about 45.6 µM), most hits filed as activators; HEK293 GLP-1R CRE-luciferase, luminescence, 4-6 h; cells express a hypersensitive GLP-1R form
Numbers stand for hits; – = inactive; ? = inconclusive; · = no result given; [ ] = remark or other dose. Rows were chosen to be rich in hits. Some 2.7% of all compounds tested hit in one or more screens of this group. The call rests on the fitted dose curve; in most records, active means well fitted curve in the direction sought with a large enough effect; inconclusive means small, poorly fitted or top-dose-only effect, or another doubt; inactive means no such curve, though single readings can be large; an effect the other way counts as inactive or inconclusive.

SMILES | rTrxR1 inhibitor | GLP1R cytotox | mIDH1 inhibitor | GLP-1R inv ag | TrxR1 substrate | GLP-1R agonist
COc1ccc(C)cc1NC(=O)c1c2c(nc3ccccc13)C(=O)N(C1CCCCC1)C2 | – | – | – | ? | – | ·
Cc1ccc(C)c(N2CCN(C(=S)Nc3ccc4nc(N5CCN(C)CC5)cc(C)c4c3)CC2)c1 | – | – | – | 2.5µM | – | –
O=C(/C=C/c1ccccc1)CCN1CCOCC1 | 0.56µM | ? | – | – | – | –
Clc1cccc(-c2nc3ccccn3c2Nc2ccc3c(c2)OCCO3)c1 | – | – | – | 6.3µM | – | ·
Cc1onc(-c2ccccc2Cl)c1C(=O)Oc1ccc(Br)cc1 | – | – | – | – | – | ·
Cc1nc(NS(=O)(=O)c2ccc(N)cc2)nc(C)c1Br | · | · | · | · | · | –
COc1cc([N+](=O)[O-])ccc1-c1ccc(/C=C2\C(=O)ON=C2c2ccccc2)o1 | 7.9µM | – | ? | – | – | –
Cc1ccc(NC(=O)CN2C(=O)COc3ccc(S(=O)(=O)NC4CCCC4)cc32)c(Cl)c1 | – | – | – | – | – | ·
COc1ccc(/C=C/C(O)=C2/C(=O)N(C)C3(C)CC2c2ccccc2O3)cc1 (configuration not stated) | – | – | – | ? | – | –
CCCn1c2ccccc2c2cnn(CC(=O)Nc3cc(OC)c(OC)c(OC)c3)c(=O)c21 | – | – | – | – | – | ·
O=C1C=C(NCc2ccccc2)c2ccccc2C1=O | ? | ? | – | ? | 16µM | –
Cc1cccc(C)c1N(CCCc1cccnc1)C(=O)[C@@H](C)N | · | · | · | · | · | –
Cc1sc2ncn(CCn3cnc4sc(C)c(C)c4c3=O)c(=O)c2c1C | – | – | – | 5µM | – | –
COc1ccc(C(C)C)cc1S(=O)(=O)NCCc1c(C)[nH]c2ccc(C)cc12 | – | – | – | 11.2µM | – | ·
CCc1nn(CC(=O)NCc2ccco2)c(=O)c2cc3c(OC)cccc3n12 | – | – | – | – | – | ·
CC(C)CCNC(=O)N1CCN(S(=O)(=O)c2ccc3c(ccn3C)c2)CC1 | – | – | – | – | – | –
Cc1ccc(NC(=O)C2=C(c3ccccc3)S(=O)(=O)CCS2(=O)=O)cc1 | 0.316µM | ? | – | ? | – | –
Cc1ccc(NC2=C(c3ccc(C(F)(F)F)cc3)C(=O)c3ccccc32)cc1C | ? | – | – | – | – | ·
CCCCc1cc(=O)oc2cc(C)cc(OC(C)C(=O)NC(Cc3c[nH]c4ccc(O)cc34)C(=O)O)c12 (configuration not stated) | – | – | – | – | – | –
Cc1ccc2sc(N(CCCN(C)C)C(=O)c3ccc(S(=O)(=O)N4CCOCC4)cc3)nc2c1C | – | – | – | 10µM | – | –
COc1cc(C(=O)NNC(=O)/C=C/c2ccco2)cc(OC)c1OC | 56µM | – | – | – | – | –
O=C(Nc1ccccc1)c1nnsc1S(=O)c1ccc(Cl)cc1 (configuration not stated) | 1.3µM | ? | – | ? | – | –
CN1CCN(C(=O)CCCN2C(=O)/C(=C/c3ccc(Cl)cc3)SC2=S)CC1 | – | ? | – | 10µM | – | –
Cc1cc(S(=O)(=O)ON2C(=O)c3ccccc3C2=O)ccc1F | ? | – | – | – | – | –
COC(=O)C(NC(=O)CC(C)C)(Nc1nc2c(s1)CCCC2)C(F)(F)F (configuration not stated) | – | – | – | ? | – | ·
SMILES | rTrxR1 inhibitor | GLP1R cytotox | mIDH1 inhibitor | GLP-1R inv ag | TrxR1 substrate | GLP-1R agonist
Cc1ccccc1NC(=O)c1c(C)oc2ccc(O)c(CN3CCC(C)CC3)c12 | – | – | – | ? | – | ·
CN1/C(=C\C=O)C(C)(C)c2ccccc21 | – | – | – | – | – | –
CC(C)CCn1c(=O)c2sccc2n2c(CCCC(=O)Nc3ccc(C(C)C)cc3)nnc12 | – | – | – | – | – | ·
Cc1cccc(CN2CCN(C(=O)CCl)CC2)c1 | 11µM | ? | – | ? | – | –
O=C1C=CC(=O)C(C2=C3C(=O)N(CCc4ccccc4)CC(=O)N3CCC2)=C1 | 3.2µM | ? | – | – | – | –
CCOc1ccccc1NC(=O)Nc1ccc2c(c1)CCC2 | – | – | – | 10µM | – | –
COc1ccc(NC(=O)c2sccc2-n2cccc2)cc1 | – | – | – | ? | – | –
CN(C)c1ccc(/C=C/c2nccc3ccccc23)cc1 | – | · | · | · | –[0.0914 µM] | ·
Cc1ccc(C(C)NC(=O)c2c(-c3ccccc3)noc2C)cc1C (configuration not stated) | – | – | – | 7.94µM | – | –
O=C(c1cccs1)N1CCN=C1SCc1cccnc1 | – | – | – | – | – | –
COc1ccc(N/N=C(\C#N)C(=N)SCc2ccccc2)cc1 | – | ? | – | 0.28µM | – | –
COc1ccc(NC(=S)N/N=C/c2ccc(F)cc2)cc1OC | – | 5.6µM | – | ? | – | –
Cc1ccc(C(C#N)c2ccc(C(=O)c3ccc(F)cc3)cc2)cc1 (configuration not stated) | – | – | – | 11µM | – | –
CCc1ccc(CN(Cc2ccco2)c2cnc(S(C)(=O)=O)nc2C(=O)Nc2c(C)cccc2C)cc1 | – | – | – | ? | – | ·
CC(=O)OCC(NC(=O)C(C)NC(=O)OC(C)(C)C)C1OC(n2ccc(=O)[nH]c2=O)C(OC(C)=O)C1OC(C)=O (configuration not stated) | – | · | · | · | – | ·
CCCOCc1cc(CN2CCN(c3ccccc3OC)CC2)c(O)c2ncccc12 | – | ? | – | ? | – | ·
CC1(C)N=C(N)N=C(N)N1c1ccc(Cl)cc1 | · | · | · | · | · | –
CCOc1ccccc1NC(=O)/C=C/C(N)=O | 25µM | – | – | ? | – | –
O=C1C(Nc2ccccc2)=C(N2CCCCC2)C(=O)c2ccccc21 | ? | – | – | ? | – | –
CCc1cc(C(=O)c2ccc(C)cc2)c(NC(=O)CCl)s1 | 32µM | ? | – | ? | – | ?
O=[N+]([O-])c1ccc(O/N=[N+](\[O-])N2CCCC2)c([N+](=O)[O-])c1 | 17.8µM | · | · | · | – | ·

Assay outcomes deposited in PubChem by National Center for Advancing Translational Sciences (NCATS).
